Source: PubChem BioAssay (NCATS)
Records with an inconclusive call do not appear. Active and inactive are the calls of the source. Unless noted, calls come from the whole dose curve; as a rule, active = well fitted curve in the direction sought with a large enough effect; inconclusive = small, poorly fitted or top-dose-only effect, or another doubt; inactive = no such curve, though single readings can be large; an effect the other way counts as inactive or inconclusive.

Tests used:
[1] = qHTS for inhibitors of adenylyl cyclases using a fission yeast platform: a pilot screen against the NCATS LOPAC library (AID 1347410);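 note: plate controls were DMSO vehicle for no effect and DPI positive control for full effect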
In short: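 Fission yeast qHTS: CHP2027 cells (AC9-GNAS-PDE4D2, fbp1-GFP), 5x10^6 cells/mL working density, EMM + His/Lys/Ura; LOPAC at up to 57 µM final; 18 h dark, 30C; GFP by laser cytometry. DPI positive control, DMSO vehicle.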

[2] = molecular target: Single-stranded DNA cytosine deaminase (Homo sapiens) (UniProt Q9GZX7); experiment: Validation qHTS assay for inhibitors of Activation Induced Cytidine Deaminase (AID): AID signal (AID 1347429); note: % is set by controls: 0 for no effect and ±100 for the full control effect
Single-stranded DNA cytosine deaminase (Homo sapiens), sequence (Q9GZX7 whole entry, looked up): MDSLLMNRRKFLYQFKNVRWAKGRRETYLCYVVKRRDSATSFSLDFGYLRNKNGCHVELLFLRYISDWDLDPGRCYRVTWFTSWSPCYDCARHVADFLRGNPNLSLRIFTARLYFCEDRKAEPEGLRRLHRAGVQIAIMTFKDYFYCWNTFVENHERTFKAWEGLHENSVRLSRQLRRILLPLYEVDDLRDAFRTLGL
In short: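 Compounds (up to 114 uM final) are tested against AID plus UDG using DJC20/DJC23 FRET substrate. Reactions incubate 4 hr at room temperature, receive NaOH for 30 min, and are read at Ex 540/Em 590 nm.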

[3] = Primary qHTS for inhibitors of La Crosse Virus (LACV) - induced cell death in SH-SY5Y cells (AID 1508616);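 note: top concentration of the series differs between compounds; 0% = infected DMSO wells and 100% = uninfected DMSO wells; higher means more rescue of cells from virus-induced death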
In short: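 Screening measures cell viability in LACV-infected SH-SY5Y cultures. Compound was added before virus (0.01 MOI), and ATP was detected by luminescence 6 days later.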

[4] = molecular target: Calcium and integrin-binding protein 1 (Homo sapiens) (UniProt Q99828); experiment: Validation qHTS for Identification of Calcium Integrin Binding protein 1 (CIB1) Competitor (AID 1508618); note: % is set by controls: 0 for no effect and ±100 for the full control effect
Calcium and integrin-binding protein 1 (Homo sapiens), sequence (Q99828 whole entry, looked up): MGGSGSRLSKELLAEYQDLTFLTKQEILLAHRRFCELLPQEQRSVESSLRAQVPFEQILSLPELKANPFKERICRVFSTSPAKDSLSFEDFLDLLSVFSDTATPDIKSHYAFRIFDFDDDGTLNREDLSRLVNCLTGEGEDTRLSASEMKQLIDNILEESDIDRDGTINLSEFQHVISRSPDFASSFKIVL
In short: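 Fluorescence polarization with 1 uM CIB1-GST and 100 nM FITC-alphaIIb peptide in HEPES pH 7.4, NaCl, 5 mM CaCl2, Tween20. Compounds at up to 114 uM final, preincubated with protein 15 min; read after 15 min more at RT.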

[5] = molecular target: Calcium and integrin-binding protein 1 (Homo sapiens) (UniProt Q99828); experiment: Primary qHTS for Identification of Calcium Integrin Binding Protein 1 (CIB1) Competitor (AID 1508620);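 note: GST tagged CIB1 binding a fluorescein labelled alphaIIb integrin peptide tracer; top concentration of the series differs between compounds; % is set by controls: 0 for no effect and ±100 for the full control effect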
In short: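 CIB1-GST (1 uM final) and compound incubated 15 min at room temperature before adding FITC-alphaIIb peptide tracer (100 nM final). Competition for binding read by fluorescence polarization (ex 480, em 540) after another 15 min at room temperature.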

[6] = Primary qHTS for small molecule stabilizers of the endoplasmic reticulum resident proteome: Secreted ER Calcium Modulated Protein (SERCaMP) assay (AID 1508630); note: % is set by controls: 0 for no effect and ±100 for the full control effect
In short: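 The SH-SY5Y reporter protocol was run at 3 concentrations up to 38.3 uM (primary) or 11 concentrations (follow-up): 16 h compound, 100 nM thapsigargin for 4 h, then extracellular luciferase luminescence.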

Papain (Carica papaya) = Papain (Carica papaya) (UniProt P00784); experiment: Primary qHTS assay for inhibitors of the protease papain (AID 1645873);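 note: papain turnover of Z-FR-AMC read as the AMC fluorescence gain over 10 min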; note: potency is the fitted concentration of half-maximal effect
Papain (Carica papaya), sequence (P00784 whole entry, looked up, the tested form may be a part): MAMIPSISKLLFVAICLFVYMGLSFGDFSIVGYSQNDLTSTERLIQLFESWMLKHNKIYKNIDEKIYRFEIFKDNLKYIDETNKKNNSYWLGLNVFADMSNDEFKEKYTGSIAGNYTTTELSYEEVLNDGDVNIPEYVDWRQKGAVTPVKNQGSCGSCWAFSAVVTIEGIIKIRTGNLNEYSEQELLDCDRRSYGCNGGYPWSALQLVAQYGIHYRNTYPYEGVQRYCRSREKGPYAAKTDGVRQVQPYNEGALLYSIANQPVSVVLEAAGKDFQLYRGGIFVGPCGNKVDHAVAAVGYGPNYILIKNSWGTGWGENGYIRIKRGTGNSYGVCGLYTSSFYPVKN

[7] = Primary qHTS for inhibitors of nuclear receptor binding SET domain protein 2 (NSD2) in an isogenic RCH-ACV NSD2 p.E1099K mutant (9B) (AID 1645876); note: nearly all actives have a fitted effect of over 70% in size; note: potency is the fitted concentration of half-maximal effect
[8] = molecular target: Cytochrome P450 2D6 (Homo sapiens) (UniProt P10635); experiment: Cytochrome P450 family 2 subfamily D member 6 (CYP2D6) small molecule antagonists: luciferase biochemical (cell-free) qHTS assay (AID 1645840; active = well fitted curve in the direction sought with a large enough effect in the repeat runs; an effect the other way counts as inactive or inconclusive; note: nearly all actives have a fitted effect of over 55% in size; note: potency is the fitted concentration of half-maximal effect)
Cytochrome P450 2D6 (Homo sapiens), sequence (P10635 whole entry, looked up): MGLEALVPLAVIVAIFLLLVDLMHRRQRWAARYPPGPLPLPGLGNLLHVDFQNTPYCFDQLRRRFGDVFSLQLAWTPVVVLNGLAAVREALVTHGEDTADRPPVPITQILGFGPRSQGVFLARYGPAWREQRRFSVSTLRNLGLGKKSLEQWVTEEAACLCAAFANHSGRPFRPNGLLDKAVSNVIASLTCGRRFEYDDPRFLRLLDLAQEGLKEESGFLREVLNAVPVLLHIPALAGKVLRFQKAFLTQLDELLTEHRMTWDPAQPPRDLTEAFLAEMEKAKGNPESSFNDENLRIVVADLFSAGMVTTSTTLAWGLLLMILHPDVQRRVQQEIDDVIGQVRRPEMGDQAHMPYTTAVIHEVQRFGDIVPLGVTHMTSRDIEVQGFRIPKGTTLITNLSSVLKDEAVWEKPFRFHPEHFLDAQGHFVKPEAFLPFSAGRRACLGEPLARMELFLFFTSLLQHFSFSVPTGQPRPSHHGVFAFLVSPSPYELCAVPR
In short: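 P450-Glo CYP2D6 system: proluciferin substrate converted by enzyme to luciferin, read by luminescence proportional to activity. Enzyme-substrate mix with compound 10 min at room temperature, then NADPH regeneration 1 h before detection reagent.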

[9] = molecular target: Cytochrome P450 2C9 (Homo sapiens) (UniProt P11712); experiment: Cytochrome P450 family 2 subfamily C member 9 (CYP2C9) small molecule antagonists: luciferase biochemical (cell-free) qHTS assay (AID 1645842; active = well fitted curve in the direction sought with a large enough effect in the repeat runs; an effect the other way counts as inactive or inconclusive; note: series mostly up to about 57 µM; % is set by controls: 0 for no effect and ±100 for the full control effect; nearly all actives have a fitted effect of over 55% in size)
Cytochrome P450 2C9 (Homo sapiens), sequence (P11712 whole entry, looked up): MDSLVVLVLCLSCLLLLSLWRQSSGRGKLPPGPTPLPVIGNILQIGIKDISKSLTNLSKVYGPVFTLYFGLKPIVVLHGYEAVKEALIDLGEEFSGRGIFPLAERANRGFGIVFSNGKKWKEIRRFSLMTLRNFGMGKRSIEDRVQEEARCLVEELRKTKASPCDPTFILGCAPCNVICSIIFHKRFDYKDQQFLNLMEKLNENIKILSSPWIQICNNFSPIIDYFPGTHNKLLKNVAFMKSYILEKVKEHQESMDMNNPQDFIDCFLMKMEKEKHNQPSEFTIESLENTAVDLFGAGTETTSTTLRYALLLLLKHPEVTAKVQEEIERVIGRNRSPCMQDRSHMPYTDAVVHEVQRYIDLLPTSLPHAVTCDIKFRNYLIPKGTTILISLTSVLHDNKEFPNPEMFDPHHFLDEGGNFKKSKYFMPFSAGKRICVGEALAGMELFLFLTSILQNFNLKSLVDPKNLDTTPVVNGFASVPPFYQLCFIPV
In short: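 P450-Glo CYP2C9 system: proluciferin substrate with enzyme in mix containing 0.4% BSA, 10 min at room temperature, then NADPH regeneration solution added and incubated 1 h at 37C. Detection reagent stopped reaction; luminescence read after 20 min as RLU.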

[10] = qHTS to identify inhibitors of the type 1 interferon - major histocompatibility complex class I in skeletal muscle: primary screen against the NCATS Mechanism Interrogation Plate v5.0 (MIPE) Libary (AID 1347411);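 note: plate controls were vehicle for no effect and reference inhibitor for full effect; nearly all actives have a fitted effect of over 65% in size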
In short: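 IFN-beta-driven (4 ng/ml) HLA-B-HiBit expression in CRISPR-tagged C25cl48 myoblasts; compounds 11-pt, 1:3, max 46 uM, 24 hr exposure; lytic NanoLuc complementation luminescence.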

[11] = Counterscreen qHTS for small molecule stabilizers of the endoplasmic reticulum resident proteome: GLuc-NoTag assay (AID 1508627);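 note: SH-SY5Y cells given compound then 100 nM thapsigargin to empty ER calcium; series mostly up to about 76 µM; 0% = thapsigargin alone and -100% = DMSO vehicle control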
In short: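 Counterscreen line: SH-SY5Y-GLuc-NoTag cells, treated with compound 19 hr before a 4 hr, 100 nM thapsigargin calcium depletion. Secreted Gaussia luciferase in the medium was measured by luminescence after coelenterazine was added (0.07x final), with cells unlysed.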

[12] = Confirmatory qHTS for small molecule stabilizers of the endoplasmic reticulum resident proteome: Secreted ER Calcium Modulated Protein (SERCaMP) assay (AID 1508628); note: series mostly up to about 76 µM; % is set by controls: 0 for no effect and ±100 for the full control effect; nearly all actives have a fitted effect of over 40% in size
In short: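 GLuc-SERCaMP-expressing SH-SY5Y cells, pretreated 16 h with compound, are challenged with thapsigargin to empty ER calcium stores; after 4 h, coelenterazine is added directly to the medium and luminescence is imaged.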

[13] = Cell Viability qHTS for small molecule stabilizers of the endoplasmic reticulum resident proteome (AID 1508629); settings: cell viability counter-screen, 100 nM thapsigargin for final 4 h
[14] = Primary qHTS for inhibitors of nuclear receptor binding SET domain protein 2 (NSD2) in an RCH-ACV wild type WT cells (2C) (AID 1645877); note: nearly all actives have a fitted effect of over 70% in size; note: potency is the fitted concentration of half-maximal effect
[15] = molecular target: Protein phosphatase 1D (Homo sapiens) (UniProt O15297); experiment: RapidFire Mass Spectrometry qHTS Assay for Modulators of WT P53-Induced Phosphatase 1 (WIP1) (AID 1347424);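 note: amount of dephosphorylated VEPPL-S-QETFS peptide product formed by WIP1; series mostly up to about 63 µM; plate controls were DMSO wells for no effect and GSK830371 inhibitor control at 10 µM for full effect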
Protein phosphatase 1D (Homo sapiens), sequence (O15297 whole entry, looked up): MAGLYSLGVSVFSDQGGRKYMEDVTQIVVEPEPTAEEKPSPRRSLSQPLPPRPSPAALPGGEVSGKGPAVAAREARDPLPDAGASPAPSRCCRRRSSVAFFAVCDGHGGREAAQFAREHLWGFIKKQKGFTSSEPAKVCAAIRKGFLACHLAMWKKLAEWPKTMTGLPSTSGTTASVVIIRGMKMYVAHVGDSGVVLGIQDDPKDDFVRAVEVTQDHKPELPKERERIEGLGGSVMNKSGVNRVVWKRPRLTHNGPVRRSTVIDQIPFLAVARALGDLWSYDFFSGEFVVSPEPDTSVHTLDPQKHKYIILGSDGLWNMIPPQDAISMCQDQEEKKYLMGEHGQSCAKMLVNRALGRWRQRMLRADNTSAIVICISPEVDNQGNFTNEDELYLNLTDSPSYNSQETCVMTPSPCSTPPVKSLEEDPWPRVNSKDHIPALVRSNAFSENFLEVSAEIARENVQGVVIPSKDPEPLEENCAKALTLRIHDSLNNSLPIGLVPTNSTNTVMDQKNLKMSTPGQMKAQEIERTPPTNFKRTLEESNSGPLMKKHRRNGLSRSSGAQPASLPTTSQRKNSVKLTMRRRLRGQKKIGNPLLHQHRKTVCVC
In short: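 RapidFire mass spectrometry measured dephosphorylated peptide after 5 min room-temperature reaction of 2 uM VEPPL-pS-QETFS with 10 nM WIP1 (50 mM Tris-HCl pH 7.5, 30 mM MgCl2, 0.1 mM EGTA, BSA), following 1 hr compound preincubation; 1 uM isotope-labelled product standard.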

[16] = molecular target: Protein phosphatase 1D (Homo sapiens) (UniProt O15297); experiment: Rhodamine-PBP qHTS Assay for Modulators of WT P53-Induced Phosphatase 1 (WIP1) (AID 1347425); note: % of control where 0% means no effect
In short: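 WIP1 (5 nM final) was preincubated with compound for 1 hour at room temperature. It then dephosphorylated 10 uM VEPPL-pS-QETFS peptide in Tris-HCl pH 7.5 with 30 mM MgCl2. Released Pi was detected by 10 uM Rh-PBP fluorescence (ex 525/em 598 nm) read at 1-min intervals for 11 min, as delta f1 - f0.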

[17] = molecular target: N-terminal Xaa-Pro-Lys N-methyltransferase 1 (Homo sapiens) (UniProt Q9BV86); experiment: Confirmatory qHTS for Inhibitors of N-terminal methyltransferase 1 (NTMT1): MTaseGlo Assay (AID 1645874); note: potency is the fitted concentration of half-maximal effect; nearly all actives have a fitted effect of over 65% in size
N-terminal Xaa-Pro-Lys N-methyltransferase 1 (Homo sapiens), sequence (Q9BV86 whole entry, looked up): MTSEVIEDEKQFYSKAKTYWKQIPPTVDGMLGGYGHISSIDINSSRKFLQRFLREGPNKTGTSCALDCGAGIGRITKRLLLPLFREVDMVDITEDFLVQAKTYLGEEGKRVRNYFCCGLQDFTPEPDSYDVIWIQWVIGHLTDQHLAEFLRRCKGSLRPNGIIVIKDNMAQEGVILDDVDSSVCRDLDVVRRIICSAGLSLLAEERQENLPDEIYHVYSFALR
In short: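 Inhibition was derived from luminescence after SAH-to-ATP conversion, scaled between no-enzyme and DMSO wells, then fitted by 4-parameter Hill. Conditions: 125 nM NTMT1, 100 uM SAM, 1 uM SPKRIA, 30 min RT.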

O=C(CCc1ccc(O)cc1)c1c(O)cc(O)cc1O
inactive: outcome [1] | outcome [2] | Potency [3] | outcome [4] | Potency [5] | Potency [6] | Potency (Papain (Carica papaya)) | Potency [7]

NC(=NCc1ccccc1)NC(=O)c1nc(Cl)c(N)nc1N
active: Potency [8] 5.35 µM | Potency (Papain (Carica papaya)) 31.6 µM | Potency [7] 13.2 µM
inactive: outcome [1] | outcome [2] | Potency [3] | outcome [4] | Potency [5] | Potency [6] | Potency [9]

O=c1cc(N2CCOCC2)oc2c(-c3ccccc3)cccc12
inactive: outcome [1] | Potency [10] | outcome [2] | Potency [11] | Potency [12] | max response [13] -28.5% | Potency [6]
active: Potency [7] 4.17 µM | Potency [14] 2.63 µM

c1cnc2cc3c(cc2n1)C1CNCC3C1
inactive: outcome [1] | Potency [10] | Potency [15] | outcome [16] | Potency [3] | outcome [4] | Potency [5] | Potency [6] | Potency [8] | Potency [9] | Potency (Papain (Carica papaya)) | Potency [7] | Potency [14]

COc1ccccc1N1CCN(CCN(C(=O)C2CCCCC2)c2ccccn2)CC1
inactive: outcome [1] | Potency [10] | outcome [2] | Potency [3] | outcome [4] | Potency [5] | Potency [6] | Potency (Papain (Carica papaya)) | Potency [7] | Potency [14]

Oc1ccc(-c2nc(-c3ccc(F)cc3)c(-c3ccncc3)[nH]2)cc1
inactive: outcome [1] | Potency [10] | outcome [2] | Potency [3] | outcome [4] | Potency [5] | Potency [6] | Potency (Papain (Carica papaya))
active: Potency [17] 39.8 µM | Potency [7] 5.25 µM | Potency [14] 14.8 µM

Cc1cccc(-c2[nH]ncc2-c2ccc3ncccc3n2)n1
inactive: outcome [1] | Potency [10] | outcome [4] | Potency [5] | Potency [6]

C[C@@H](N)C1CCC(C(=O)Nc2ccncc2)CC1 (stereo partly specified)
inactive: outcome [1] | Potency [10] | outcome [2] | Potency [3] | outcome [4] | Potency [5] | Potency [6] | Potency (Papain (Carica papaya)) | Potency [7]

CC(=O)NC[C@H]1CN(c2ccc(N3CCOCC3)c(F)c2)C(=O)O1
inactive: outcome [1] | Potency [10] | Potency [6] | Potency [8] | Potency (Papain (Carica papaya)) | Potency [7] | Potency [14]

NCCCCNCCCN
inactive: outcome [1] | outcome [2] | Potency [3] | outcome [4] | Potency [5] | Potency [6] | Potency (Papain (Carica papaya))

CN(C)CCCC1(c2ccc(F)cc2)OCc2cc(C#N)ccc21 (stereo unspecified)
inactive: outcome [1] | outcome [2] | Potency [3] | outcome [4] | Potency [5] | Potency [6] | Potency (Papain (Carica papaya))
